From PubChem BioAssay AID1697 (The Scripps Research Institute Molecular Screening Center, 2009)
The other results are listed elsewhere or left out. A number with no mark means an inactive call. The source made the active and inactive calls.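 How the source made its calls: active means percent activation above the mean of DMSO-only control wells plus 3 SD of those wells (cut at about 18% in these data); inactive means the rest.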

Target: Neuropeptide Y receptor type 1 (Homo sapiens) (UniProt P25929)
Sequence (P25929 whole entry, looked up): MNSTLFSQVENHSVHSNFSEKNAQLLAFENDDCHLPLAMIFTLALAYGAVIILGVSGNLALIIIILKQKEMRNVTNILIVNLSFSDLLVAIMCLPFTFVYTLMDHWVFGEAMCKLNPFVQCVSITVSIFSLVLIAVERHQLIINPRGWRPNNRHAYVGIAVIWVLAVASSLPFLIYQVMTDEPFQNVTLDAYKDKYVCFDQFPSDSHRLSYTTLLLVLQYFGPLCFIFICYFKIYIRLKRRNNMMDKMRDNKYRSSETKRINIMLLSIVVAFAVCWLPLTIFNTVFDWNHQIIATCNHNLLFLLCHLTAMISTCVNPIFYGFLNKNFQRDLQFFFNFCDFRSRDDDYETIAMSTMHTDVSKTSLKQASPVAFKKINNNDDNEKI
Assay: NPY-Y1 direct agonists without NPY, confirmation, counter-screen for NPY-Y1 potentiator project, cell-based, fluorescence (AID 1697);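 further: cells challenged with isoproterenol plus Ro 20-1724 with no NPY in test wells; Y1 agonism lowers isoproterenol-driven cAMP and reduces probe fluorescence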
Settings: HEK293 Y1-CNGC, membrane potential fluorescence, agonist mode; at 3.6 µM; hits give high values

Row | SMILES | activation
1 | Cc1nn(Cc2ccccc2Cl)c(Cl)c1C(=O)OC(C(=O)NC(N)=O)C(C)C (configuration not stated) | 30.6% (active)
2 | CSC1=NP(=S)(SC)N(C)c2nc3n(c21)CCC3 (configuration not stated) | 9.49%
